RGS4-Gao reg: modulates binding of RGS4 to human Galphao | P09471 | Multiplexed bead flow cytometry; actives lie on both sides | binding response (% of control), % at 10 µM | 220,000 tested, 0.33% active; in the data active = binding response below about 49% or above about 150%; inactive = in between;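 note: fluorescent Galphao activated with aluminum fluoride binding bead-coupled RGS4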
RGS8-Gao: human RGS8-Galphao interaction regulation. 220,000 tested, 0.34% active. multiplexed bead flow cytometry, RGS8-Galphao binding; actives lie on both sides. response (percent of control binding), % at 10 µM; in the data active = response below about 60% or above about 140%; inactive = in between;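 note: Galphao activated as the GDP aluminium fluoride complex binding bead-coupled RGS8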
RGS16-Gao: RGS16-Galphao interaction regulator (human) | bead-based flow cytometry RGS16-Galphao binding, fluorescence; actives lie on both sides | 220,000 tested, 0.38% active | O15492+P09471 | binding response (% of control), % at 10 µM;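 note: Galphao activated by GDP with aluminum fluoride before binding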
GSH bead fluor: compound fluoresces at 488/530 nm on GSH beads. GSH beads flow cytometry, compound fluorescence 488/530 nm; active compounds read high. fluorescence (KMESF) at 10 µM. 190,000 tested, 0.25% active. AID 1776; in the data active = fluorescence above about 89;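 note: glutathione beads carrying GST-tagged Bcl family fusion proteins plus one bare bead set; values are compound well signal with DMSO vehicle wells as background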
RGS7-Gao: human RGS7-Galphao interaction regulation | P09471 | 220,000 tested, 0.35% active | binding response (% of control), % at 10 µM | Multiplexed bead flow cytometry, RGS7-Galphao binding; actives lie on both sides; in the data active = binding response below about 49% or above about 150%; inconclusive = no clear call, values can overlap the other calls; inactive = in between;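 note: fluorescent Galphao held in activated GDP-AlF4 state binding bead-coupled RGS7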
Avidin fluor: compound fluoresces at 488/530 nm on avidin beads. compound fluorescence 488/530 nm, flow cytometry; active compounds read high. fluorescence (KMESF) at 10 µM. 220,000 tested, 0.38% active. AID 1775; in the data active = fluorescence above about 47
RGS4-Gao HTS: RGS4-Galphao interaction regulator (human); RGS4–Galpha-o binding response, % at 10 µM; 1,600 tested, 99% active; multiplexed bead flow cytometry, RGS–Galpha-o binding; AID 1504; shares compounds with RGS16-Gao;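 note: fluorescently labeled Galpha-o bound to GDP with aluminium fluoride binding biotinylated RGS beads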
Target sequence (P09471 whole entry, looked up): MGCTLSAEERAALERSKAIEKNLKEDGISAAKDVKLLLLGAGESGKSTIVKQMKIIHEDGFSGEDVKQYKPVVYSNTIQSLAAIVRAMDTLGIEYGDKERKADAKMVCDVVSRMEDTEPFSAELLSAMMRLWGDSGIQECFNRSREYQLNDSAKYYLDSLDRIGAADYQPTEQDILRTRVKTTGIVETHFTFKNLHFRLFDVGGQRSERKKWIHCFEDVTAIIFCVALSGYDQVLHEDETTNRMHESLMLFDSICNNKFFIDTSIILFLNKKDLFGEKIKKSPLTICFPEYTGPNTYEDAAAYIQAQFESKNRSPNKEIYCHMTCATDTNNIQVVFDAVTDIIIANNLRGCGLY
Target sequence (P49798 whole entry, looked up): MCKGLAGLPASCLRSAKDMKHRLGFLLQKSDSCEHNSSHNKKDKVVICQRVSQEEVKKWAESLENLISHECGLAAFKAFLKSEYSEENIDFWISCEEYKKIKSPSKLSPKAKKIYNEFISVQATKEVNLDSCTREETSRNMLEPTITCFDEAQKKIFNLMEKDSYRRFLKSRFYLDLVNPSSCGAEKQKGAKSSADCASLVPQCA
Biotin-avidin: counter-screen: compounds disrupting biotin binding to avidin beads; 1,700 tested, under 10 active; shares compounds with RGS16-Gao; streptavidin beads, fluorescein-biotin binding, flow cytometry; AID 1783; inhibition, % at 10 µM;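 active = inhibition above 50%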;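 note: median green fluorescence of gated singlet beads compared with DMSO control wells; 0% = DMSO wells and 100% = complete loss of bead fluorescence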
RGS8-Gao confirm: RGS8-Galphao interaction regulation, single point confirmation. shares compounds with RGS16-Gao. bead-based flow cytometry RGS8-Galphao binding, fluorescence; actives lie on both sides. binding response (% of control), % at 10 µM. 1,700 tested, 3% active. AID 1836; in the data active = binding response below about 72% or above about 130%; inactive = in between;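 note: Galphao activated as GDP AlF4 complex before binding bead RGS8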
RGS7-Gao confirm: confirmation of regulators of human RGS7-Galphao interaction; AID 1837; bead-based flow cytometry RGS7-Galphao binding; actives lie on both sides; shares compounds with RGS16-Gao; 1,700 tested, 7.8% active; response (percent of control binding), % at 10 µM; in the data active = response below about 75% or above about 130%; inactive = in between;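 note: fluorescent Galphao activated with GDP and aluminum fluoride binding bead-coupled RGS7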
RGS16-Gao single: RGS16-Galphao interaction regulation, single point confirmation; 1,700 tested, 4% active; AID 1838; bead-based flow cytometry, RGS16-Galphao binding; actives lie on both sides; shares compounds with RGS16-Gao; response (% of control binding), % at 10 µM; in the data active = response below about 74% or above about 130%; inactive = in between;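 note: Galphao activated as the GDP aluminium fluoride complex binding bead-coupled RGS16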
RGS4-Gao confirm: confirmation of regulators of human RGS4-Galphao interaction; shares compounds with RGS16-Gao; RGS4-Galphao binding, multiplexed bead flow cytometry; actives lie on both sides; binding response (% of control), % at 10 µM; 1,700 tested, 4% active; in the data active = binding response below about 74% or above about 130%; inactive = in between
RGS19-Gao conf: RGS19-Galphao interaction regulation, single point confirmation; 1,700 tested, 5% active; response (percent of control binding), % at 10 µM; AID 1841; shares compounds with RGS16-Gao; bead-based flow cytometry RGS19-Galphao binding; actives lie on both sides; in the data active = response below about 50% or above about 160%; inactive = in between;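 note: 100% = no compound control and 0% = blank background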
Active calls of the source: *; i = inactive; ? = inconclusive; nt = no result shown; [ ] = another dose, or the depositor's remark. Rows were chosen to be rich in hits. Some 1.2% of all compounds tested hit in one or more screens of this group. Unless noted, the rule behind the calls is not given here.

SMILES	RGS4-Gao reg	RGS8-Gao	RGS16-Gao	GSH bead fluor	RGS7-Gao	Avidin fluor	RGS4-Gao HTS	Biotin-avidin	RGS8-Gao confirm	RGS7-Gao confirm	RGS16-Gao single	RGS4-Gao confirm	RGS19-Gao conf
CCO[C@H]1OC(C(=O)N2CCN(Cc3ccc4c(c3)OCO4)CC2)=C[C@@H](C2CC2)[C@@H]1CCCO	51	67	56	20	42*	3	51*	-1	93	87	90	90	90
COC(=O)C(F)(F)Sc1c(C)[nH]c2ccccc12	119	111	117	26	158*[activator]	143*	119*	0	104	100	102	102	102
COCC(=O)Nc1ccc(OC)c(Cl)c1	98	52*	98	19	53	3	98*	-1	101	98	100	101	97
CC(C)c1cccc(C(C)C)c1OCCCCN1CCCC1	nt	nt	nt	35	nt	nt	nt	1	99	96	99	96	134
CCCS(=O)(=O)N1CCN(C(=O)c2cccnc2)CC1	57	68	73	14	48*	6	57*	nt	nt	nt	nt	nt	nt
COC(=O)c1ccccc1NC(=S)N(Cc1ccc2c(c1)OCO2)Cc1cc2ccc(C)cc2[nH]c1=O	105	105	107	8	103	16	nt	nt	nt	nt	nt	nt	nt
O=C(CCCCCn1c(=S)[nH]c2ccc(N3CCOCC3)cc2c1=O)NCc1cccc(Cl)c1	98	96	94	14	99	7	nt	nt	nt	nt	nt	nt	nt
Cc1ccc(-n2sc3ccccc3c2=O)cc1S(=O)(=O)N1CCCCC1	75	43*	-12	6	97	7	75*	nt	nt	nt	nt	nt	nt
CCc1ccc(C(=O)c2cnc3ccc(OC)cc3c2N2CCN(CC)CC2)cc1	106	104	104	14	103	15	nt	nt	nt	nt	nt	nt	nt
CC(C)(C)SCCNS(=O)(=O)c1ccc2ccccc2c1	101	100	104	31	99	9	nt	nt	nt	nt	nt	nt	nt
CNC(=O)CN(C)S(=O)(=O)c1ccc(OC)c(Cl)c1	25*	16*	17*	30	19*	0	nt	-1	99	87	99	97	81
COC(=O)c1ccc(C(=O)OC)c(NC(=O)CSc2ccccn2)c1	107	100	101	21	157*[activator]	87*	107*	1	98	101	100	100	108
Cc1cc(C(=O)NN)c(Cl)cc1Cl	21*	27*	13*	nt	?	0	nt	2	111	107	107	105	107
COc1cc(CCC(=O)O)on1	-10*	20*	-8.1*	nt	?	-1	nt	-1	98	81	94	90	80
O=C(NNC(=O)C1CCCO1)c1ccccc1Cl (stereo unspecified)	nt	nt	nt	17	nt	nt	nt	2	100	100	101	100	99

Screens: PubChem, NMMLSC
